Measured values: PubChem BioAssay (Tox21)
Records with an inconclusive call do not appear. The source made the active and inactive calls. Unless noted, the call rests on the fitted dose curve; in most records, active means well fitted curve in the direction sought with a large enough effect in the repeat runs; inconclusive means weak or mixed curves; inactive means no such curve, though single readings can be large; an effect the other way counts as inactive or inconclusive. Positions of bridges follow the written chain, without caps; N, C: chain ends. Non-standard residues stand in square brackets, D forms with d. Residues, ends and D or L forms follow the SMILES beside them. pGlu = O=C1CC[C@@H](C(=O)O)N1; Orn = NCCC[C@H](N)C(=O)O; Thz = O=C(O)[C@@H]1CSCN1; Mpa = O=C(O)CCS

Assays:
[1] = qHTS assay to identify small molecule antagonists of the glucocorticoid receptor (GR) signaling pathway - cell viability counter screen (AID 720693); further: nearly all actives have a fitted effect of over 55% in size
[2] = qHTS assay for identifying genotoxic compounds that show differential cytotoxicity against isogenic chicken DT40 cell lines with known DNA damage response pathways - wild type cell line (AID 743012); further: nearly all actives have a fitted effect of over 60% in size
How it was run: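 Luminescent ATP viability signal (CellTiter-Glo, 30 min RT) recorded after wild type DT40 cells were incubated with compounds for 40 h at 37 C/5% CO2.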

[3] = qHTS assay for identifying genotoxic compounds that show differential cytotoxicity against isogenic chicken DT40 cell lines with known DNA damage response pathways - Rev3 mutant cell line (AID 743014); further: nearly all actives have a fitted effect of over 55% in size
[4] = qHTS assay for identifying genotoxic compounds that show differential cytotoxicity against isogenic chicken DT40 cell lines with known DNA damage response pathways - Rad54/Ku70 mutant cell line (AID 743015); further: nearly all actives have a fitted effect of over 60% in size
[5] = qHTS assay to identify small molecule antagonists of the androgen receptor (AR) signaling pathway - cell viability counter screen (AID 743033; further: nearly all actives have a fitted effect of over 45% in size)
[6] = target: Androgen receptor (Homo sapiens) (UniProt P10275); assay: qHTS assay to identify small molecule antagonists of the androgen receptor (AR) signaling pathway (AID 743035; active means well fitted inhibition curve with a large enough effect in the signal ratio in the repeat runs, not every such curve was filed as active; the % refers to the signal ratio)
How it was run: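 Quantitative HTS of the Tox21 10K library used HEK293 AR-UAS-bla cells stimulated with R1881 alongside compound for 16 h at 37C, followed by beta-lactamase FRET detection (LiveBLAzer B/G, 2 h, RT).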

[7] = target: Androgen receptor (Homo sapiens) (UniProt P10275); assay: qHTS assay to identify small molecule agonists of the androgen receptor (AR) signaling pathway (AID 743036; active means well fitted activation curve with a large enough effect in the signal ratio in the repeat runs, with a control signal flat, not every such curve was filed as active; the % refers to the signal ratio)
How it was run: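 Quantitative HTS of the Tox21 10K library in HEK293 cells bearing a stably integrated UAS-controlled beta-lactamase reporter. Compound exposure lasted 16 h at 37C. Reporter activity was detected by FRET substrate fluorescence after 2 h at room temperature.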

[8] = target: Androgen receptor (Homo sapiens) (UniProt P10275); assay: qHTS assay to identify small molecule agonists of the androgen receptor (AR) signaling pathway using the MDA cell line (AID 743040; further: nearly all actives have a fitted effect of over 20% in size)
How it was run: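 Luciferase agonist assay: 16 h compound exposure at 37C without CO2 in MDA-kb2 AR-luc cells, whose MMTV promoter responds to both AR and GR. Luminescence measured after 30 min room-temperature incubation with ONE-Glo.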

[9] = qHTS assay to identify small molecule antagonists of the androgen receptor (AR) signaling pathway using the MDA cell line - cell viability counter screen (AID 743041; further: nearly all actives have a fitted effect of over 45% in size)
How it was run: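 Viability read by CellTiter-Fluor fluorescence in the same wells as the antagonist screen, added after 15.5 h of a 16 h, 37C exposure. Human breast carcinoma MDA-kb2 AR-luc cells, compounds co-dosed with agonist R1881.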

[10] = target: Androgen receptor (Homo sapiens) (UniProt P10275); assay: qHTS assay to identify small molecule antagonists of the androgen receptor (AR) signaling pathway using the MDA cell line (AID 743042; further: nearly all actives have a fitted effect of over 55% in size)
How it was run: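 Antagonist mode: compounds plus R1881 agonist added to MDA-kb2 AR-luc cells, incubated 16 h at 37C. Luciferase reporter luminescence quantified, with multiplexed CellTiter-Fluor readout for cell viability.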

Measured: Potency
Potency means the concentration at half of the fitted maximal effect.

Chain of Androgen receptor (Homo sapiens) (P10275 whole entry, looked up): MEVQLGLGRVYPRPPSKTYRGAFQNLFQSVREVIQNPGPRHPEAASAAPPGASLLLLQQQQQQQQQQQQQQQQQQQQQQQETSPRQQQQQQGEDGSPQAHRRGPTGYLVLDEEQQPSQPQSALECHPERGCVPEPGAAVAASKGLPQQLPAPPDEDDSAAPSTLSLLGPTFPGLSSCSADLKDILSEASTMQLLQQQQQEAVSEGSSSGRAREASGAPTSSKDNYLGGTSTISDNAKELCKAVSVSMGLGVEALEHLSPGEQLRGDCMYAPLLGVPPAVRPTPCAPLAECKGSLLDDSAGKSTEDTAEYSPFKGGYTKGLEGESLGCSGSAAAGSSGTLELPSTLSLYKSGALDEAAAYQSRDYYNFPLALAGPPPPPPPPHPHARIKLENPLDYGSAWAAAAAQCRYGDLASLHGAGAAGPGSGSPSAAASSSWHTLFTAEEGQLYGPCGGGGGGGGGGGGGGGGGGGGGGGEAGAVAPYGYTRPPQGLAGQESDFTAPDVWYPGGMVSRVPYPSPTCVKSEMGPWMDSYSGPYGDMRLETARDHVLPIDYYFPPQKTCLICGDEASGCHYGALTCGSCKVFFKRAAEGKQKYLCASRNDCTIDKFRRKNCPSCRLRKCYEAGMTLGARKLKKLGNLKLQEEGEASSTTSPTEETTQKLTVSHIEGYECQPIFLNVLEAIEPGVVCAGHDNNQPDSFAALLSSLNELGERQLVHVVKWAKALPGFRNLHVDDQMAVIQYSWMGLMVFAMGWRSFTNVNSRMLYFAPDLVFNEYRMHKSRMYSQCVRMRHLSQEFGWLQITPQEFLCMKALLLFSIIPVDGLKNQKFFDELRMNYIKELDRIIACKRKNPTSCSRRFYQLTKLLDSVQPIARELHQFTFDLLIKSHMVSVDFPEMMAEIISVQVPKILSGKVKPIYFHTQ

CC(CCc1ccc(O)cc1)NCC(O)c1ccc(O)cc1 (stereo not drawn)
inactive: all assays above

OC(CN1CCCCC1)c1cc(-c2ccccc2)on1 (stereo not drawn)
not listed: [7] | [8]
inactive: all other assays above

O=C1CC[C@@H](C(=O)N2CSC[C@H]2C(=O)O)N1 ([pGlu]-[Thz]-OH)
not listed: [8]
inactive: all other assays above

CN1CCC(CN2c3ccccc3Sc3ccccc32)C1 (stereo not drawn)
active: [2] 5.96 µM | [3] 4.22 µM | [4] 5.96 µM
not listed: [6] | [10]
inactive: all other assays above

COC(F)(F)C(Cl)Cl
not listed: [6]
inactive: all other assays above

CC(CN(C)C)CN1c2ccccc2S(=O)(=O)c2ccccc21 (stereo not drawn)
inactive: all assays above

CCOC(=O)CCC(=O)O[C@H]1[C@H](O[C@@H]2[C@@H](C)[C@H](O[C@H]3C[C@@](C)(OC)[C@@H](O)[C@H](C)O3)[C@@H](C)C(=O)O[C@H](CC)[C@@](C)(O)[C@H](O)[C@@H](C)C(=O)[C@H](C)C[C@@]2(C)O)O[C@H](C)C[C@@H]1N(C)C
inactive: all assays above

CCC(CN)CC(C)CCNCC(O)CNCC(C)CC(CC)CN (stereo not drawn)
inactive: all assays above

CC(C)(C)c1ccc(CN2CCN(C(c3ccccc3)c3ccc(Cl)cc3)CC2)cc1 (stereo not drawn)
active: [2] 5.31 µM | [3] 4.22 µM | [4] 8.41 µM
not listed: [6]
inactive: all other assays above

CCOc1ccc(C[C@H]2NC(=O)CCSSC[C@@H](C(=O)N3CCC[C@H]3C(=O)N[C@@H](CCCN)C(=O)NCC(N)=O)NC(=O)[C@H](CC(N)=O)NC(=O)[C@H]([C@@H](C)O)NC(=O)[C@H]([C@@H](C)CC)NC2=O)cc1 ([Mpa][dY](Et)ITNCP[Orn]G-NH2; disulfide 1-6)
inactive: all assays above

CCCCCCOc1ccc(C(=N)N(CCCC)CCCC)c2ccccc12
inactive: [8]
active: [1] 13.4 µM | [2] 3.76 µM | [3] 5.31 µM | [4] 5.96 µM | [5] 15.1 µM | [9] 18.8 µM | [10] 16.8 µM

CC1(C)S[C@@H]2[C@H](NC(=O)C(C(=O)Oc3ccc4c(c3)CCC4)c3ccccc3)C(=O)N2[C@H]1C(=O)O (stereo partly drawn)
inactive: all assays above

CC(=O)O[C@H]1C[C@@]2(C)[C@@H](C[C@@H](O)[C@H]3[C@@]4(C)CC[C@@H](O)[C@@H](C)[C@@H]4CC[C@@]32C)/C1=C(\CCC=C(C)C)C(=O)O
not listed: [9]
inactive: all other assays above

OCC(O)COc1ccc(Cl)cc1 (stereo not drawn)
inactive: all assays above

C=C1CC[C@H](O)CC1=C/C=C1\CCC[C@]2(C)[C@@H]([C@H](C)CCCC(C)(C)O)CC[C@@H]12
active: [1] 10.7 µM | [2] 5.96 µM | [3] 6.68 µM | [4] 5.96 µM | [10] 26.6 µM
inactive: [5] | [7] | [8] | [9]

O=C[C@H](O)[C@@H](O)[C@H](O[C@H]1O[C@H](CO)[C@@H](O[C@H]2O[C@H](CO)[C@@H](O)[C@H](O)[C@H]2O)[C@H](O)[C@H]1O)[C@H](O)CO
active: [7] 7.56 µM | [8] 1.68 µM
inactive: all other assays above

CCCCOC(=O)C(=O)Nc1cccc(-c2nn[nH]n2)c1
inactive: all assays above

NCCCC[C@H](N)C(=O)O
not listed: [9]
inactive: all other assays above

CCCOc1cc(N)ccc1C(=O)OCCN(CC)CC
inactive: all assays above

CCCCCCCCCCCCCC[n+]1ccc(C)cc1
active: [1] 21.3 µM | [2] 0.188 µM | [3] 0.335 µM | [4] 0.266 µM | [5] 6.01 µM | [6] 9.52 µM | [10] 5.96 µM
inactive: [7] | [8]

N[C@@H](C(=O)N[C@@H]1C(=O)N2C(C(=O)O)=C(CSc3cn[nH]n3)CS[C@H]12)c1ccc(O)cc1
inactive: all assays above

CCC(Cc1c(I)cc(I)c(O)c1I)C(=O)O (stereo not drawn)
inactive: all assays above

COc1cc(Br)c(C[N+]2(CCOCCC3CCC4CC3C4(C)C)CCOCC2)cc1OC (stereo not drawn)
active: [2] 1.5 µM | [3] 2.66 µM | [4] 2.66 µM
inactive: [1] | [5] | [8] | [9]

C[N@+]12CCCC[C@@H]1CCC(=C(c1cccs1)c1cccs1)C2
inactive: [1] | [5] | [6]
active: [2] 5.96 µM | [3] 10.6 µM | [4] 8.41 µM | [9] 26.6 µM | [10] 18.8 µM

CN1CCN(CCC=C2c3ccccc3Sc3ccc(S(=O)(=O)N(C)C)cc32)CC1
active: [2] 10.6 µM | [3] 13.3 µM | [4] 16.8 µM | [5] 23.9 µM
inactive: [1] | [8] | [9]

CC(=O)[C@@]1(O)CC[C@H]2[C@@H]3C=C(Cl)C4=CC(=O)CC[C@]4(C)[C@H]3CC[C@@]21C
inactive: [1] | [5] | [9] | [10]
active: [2] 11.9 µM | [3] 23.7 µM | [4] 23.7 µM | [6] 0.674 µM | [8] 0.596 µM

CC(CN1c2ccccc2Sc2ccc(S(=O)(=O)N(C)C)cc21)N(C)C (stereo not drawn)
active: [2] 11.9 µM | [3] 26.6 µM | [4] 18.8 µM
inactive: all other assays above

CC(=O)Nc1ccc(OC(=O)c2ccccc2O)cc1
not listed: [7]
inactive: all other assays above

O=C1/C(=C\c2cccs2)CCC/C1=C\c1cccs1
active: [2] 23.7 µM | [3] 26.6 µM | [4] 29.8 µM
not listed: [6] | [7]
inactive: all other assays above

CC(C)(C)CC(=O)OCC(=O)[C@@]12OC(C)(C)O[C@@H]1C[C@H]1[C@@H]3CCC4=CC(=O)C=C[C@]4(C)[C@@]3(F)[C@@H](O)C[C@@]12C
inactive: [1] | [2] | [3] | [4] | [5] | [9]

CC#CCC(C)[C@H](O)/C=C/[C@@H]1[C@H]2c3cccc(CCCC(=O)O)c3O[C@H]2C[C@H]1O (stereo partly drawn)
not listed: [6] | [7]
inactive: all other assays above

C/C=C1\NC(=O)[C@H]2CSSCC/C=C/[C@H](CC(=O)N[C@H](C(C)C)C(=O)N2)OC(=O)C(C(C)C)NC1=O (stereo partly drawn)
inactive: [8] | [10]
active: [1] 2.39 µM | [2] 0.0013 µM | [3] 0.0012 µM | [4] 0.0017 µM | [5] 4.77 µM | [9] 7.5 µM

CC[C@@H]1/C=C(\C)C[C@H](C)C[C@H](OC)[C@H]2O[C@@](O)(C(=O)C(=O)N3CCCC[C@H]3C(=O)O[C@H](/C(C)=C/[C@@H]3CC[C@@H](Cl)[C@H](OC)C3)[C@H](C)[C@@H](O)CC1=O)[C@H](C)C[C@@H]2OC
inactive: [1] | [2] | [3] | [4] | [5] | [9]
